Compounds with a hit are over-represented: about 2% of the library has one in this group of screens.
GC-A act: GC-A stimulated cGMP production enhancers – HEK293 GC-A cells, cGMP TR-FRET, EC30 ANP, primary screen; Atrial natriuretic peptide receptor 1 (Homo sapiens), P16066; 0% at EC30 ANP, 100% saturating ANP; hit rate 0.14% among 370,000; activation, % at 10 µM; in the data active = activation above about 40%
GC-B act: human GC-B receptor activators, primary screen, HEK293 GC-B cells, cGMP TR-FRET, EC30 CNP. 0% at EC30 CNP, 100% saturating CNP. activation, % at 10 µM. hit rate 0.11% among 370,000. AID 1920062, 2024;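 active = activation at 10 µM reaching about 35% in either raw or pattern-adjusted values, limit read from the data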
FAS-TE inh: FAS thioesterase domain inhibitors, primary screen, biochemical, fluorescence intensity, uHTS; inhibition, % at 15 µM; Fatty acid synthase (Homo sapiens), P49327; hit rate 0.67% among 360,000; AID 602261, 2012; recombinant FAS-TE, OMFH fluorogenic substrate, fluorescence endpoint;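 active = compounds whose normalised, plate-corrected inhibition of enzyme fluorescence in the single-dose primary screen is 50% or more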;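 also: 0% = DMSO with enzyme and 100% = substrate without enzyme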
ADAM17 inh: ADAM17 inhibitors, primary screen, biochemical, QFRET | Disintegrin and metalloproteinase domain-containing protein 17 (Homo sapiens), P78536 | recombinant ADAM17, EDANS/DABCYL FRET peptide cleavage | inhibition, % at 6.95 µM | hit rate 0.83% among 370,000 | AID 720648, 2013;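 active = inhibition above the mean of compounds lying between control limits plus 3 SD, set per campaign, cut at about 8.5% in these data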;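 also: 0% = DMSO-only wells as the low control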
ADAM10 inh: human ADAM10 inhibitors, primary screen, biochemical, QFRET, HTS. Disintegrin and metalloproteinase domain-containing protein 10 (Homo sapiens), O14672. inhibition, % at 7 µM. recombinant ADAM10, EDANS/DABCYL FRET peptide cleavage, 3 h. hit rate 0.62% among 370,000;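 active = inhibition above a per-campaign cutoff equal to the mean of compounds falling between control-based bounds plus 3 SD, cut at about 20% in these data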;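 also: 0% = DMSO wells while the 100% control is not disclosed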
Target sequence (O14672 214-748 limits assumed): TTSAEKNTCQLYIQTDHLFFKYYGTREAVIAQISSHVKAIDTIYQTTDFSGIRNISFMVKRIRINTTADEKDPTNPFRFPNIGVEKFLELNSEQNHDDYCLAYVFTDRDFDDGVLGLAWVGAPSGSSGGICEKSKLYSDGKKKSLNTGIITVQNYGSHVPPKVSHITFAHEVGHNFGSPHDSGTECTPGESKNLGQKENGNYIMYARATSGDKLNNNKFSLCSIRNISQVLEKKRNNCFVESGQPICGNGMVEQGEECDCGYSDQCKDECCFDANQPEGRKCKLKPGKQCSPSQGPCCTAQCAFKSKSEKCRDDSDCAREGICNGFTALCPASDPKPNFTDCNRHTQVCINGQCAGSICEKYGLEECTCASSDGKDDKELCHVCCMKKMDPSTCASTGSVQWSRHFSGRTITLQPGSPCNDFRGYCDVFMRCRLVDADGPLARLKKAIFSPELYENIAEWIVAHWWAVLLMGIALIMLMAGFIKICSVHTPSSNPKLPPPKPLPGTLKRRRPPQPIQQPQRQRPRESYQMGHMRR
FAS-TE inh conf: FAS thioesterase domain inhibitors, confirmation, biochemical, fluorescence intensity, single concentration. shares compounds with FAS-TE inh. recombinant FAS-TE, OMFH fluorogenic substrate. inhibition, % at 15 µM. hit rate 45% among 2,300. AID 624325, 2012;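 active = compounds inhibiting the enzyme by at least 50% at 15 µM in any one of the replicates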;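 also: 0% = enzyme with DMSO only and 100% = wells lacking enzyme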
Starred values were filed as active, the others as inactive; · = not tested or not shown.

SMILES	GC-A act	GC-B act	FAS-TE inh	ADAM17 inh	ADAM10 inh	FAS-TE inh conf
CC(C)(C)OC(=O)N1CCC2(CC1)Oc1ccc(F)cc1C(=O)C21CC(c2ccccc2)=NO1 (centres undefined)	-1	5	59*	6	4	10
O=C(COc1ccc(S(=O)(=O)NC2CCCCC2)cc1Cl)NCC1CCCO1 (centres undefined)	6	-10	0	-1	6	·
Cn1cc(CC(=O)Nc2ccc(Oc3cccnc3)cc2)c2ccccc21	-2	0	·	-2	-6	·
Nn1c(SCC(=O)Nc2nccs2)nnc1-c1cc(-c2ccccc2)n[nH]1	0	0	·	1	1	·
Cc1cccc(NC(=O)CNC(=O)COC(=O)c2ccc(C(C)(C)C)cc2)c1C	-2	3	64*	-1	9	51*
CCCCCSc1nc(N2CCOCC2)c2c(c1C#N)CC(C)(C)OC2	44*	47*	22	-3	-7	·
O=C(Nc1nc(-c2ccc(F)c(F)c2)cs1)c1cc([N+](=O)[O-])ccc1N1CCOCC1	9	1	55*	-3	-13	29
O=C(Nc1nc2ncccn2c1-c1ccc(F)c(F)c1)c1ccccc1	-2	4	·	-71	-238	·
Cc1c(-c2ccccc2)oc2c(C(=O)N3CCN(c4ccc([N+](=O)[O-])cc4)CC3)cccc2c1=O	-7	-7	60*	3	2	10
COc1ccc(CN(Cc2cc3cccc(C)c3n3nnnc23)C(=O)N2CCOCC2)cc1	-3	-3	50*	1	-3	47*
CNS(=O)(=O)/C=C/c1ccccc1CCNC(=O)OC(C)(C)C	0	3	·	8	19	·
O=C1NC(=S)S/C1=C\c1cc2ccccc2nc1N1CCCCC1	0	-7	69*	0	5	51*
O=C(c1ccccc1)c1nc2ccccc2n(CCCn2c(=O)c(C(=O)c3ccccc3)nc3ccccc32)c1=O	-5	1	60*	3	10	17
COc1ccc(S(=O)(=O)Nc2cc3c4c(oc3c3ccccc23)CCCC4=O)cc1	-2	-2	23	7	9	·
CCOc1ccc(Nc2nc(N)nc(CSC(=S)N3CCN(c4ccccc4)CC3)n2)cc1	-6	-6	28	0	8	·
COC(=O)[C@]12C[C@H](CC(=O)N3CCC(c4ccccc4)CC3)C(=O)N(CCC3=CCCCC3)C1=C[C@H](C(C)C)O[C@@H]2C1CC1	-4	-2	·	-3	-1	·
CCN(C[C@H]1[C@@H](c2ccc(C3=CCCC3)cc2)[C@H](CO)N1C(=O)c1cccnc1)S(=O)(=O)c1ccccc1[N+](=O)[O-]	-5	-3	·	1	7	·
COC(=O)[C@]12C[C@H](CC(=O)NCc3cccc4ccccc34)C(=O)N(CCC3=CCCCC3)C1=C[C@H](COCc1ccccc1)O[C@@H]2C	0	-2	·	-3	-2	·
C[C@]1(C(=O)NCc2cc(F)cc(C(F)(F)F)c2)C=C[C@@H](Cc2ccccc2)N1C(=O)c1ccccc1	-4	-3	68*	3	7	23
Cc1ccc(S(=O)(=O)NCC(c2ccco2)S(=O)(=O)c2ccccc2)cc1 (centres undefined)	-1	-1	0	0	-2	·
Fc1ccc(-c2n[nH]c(=S)n2N=Cc2cccc(OCc3ccccc3)c2)cc1	-5	-4	·	2	5	·
COc1ccc(C(O)c2nc(-c3cccc(CO)c3)cs2)cc1 (centres undefined)	-2	0	-4	5	-4	·
COc1ccc(NS(=O)(=O)c2cc(NC(=O)c3ccc(Cl)cc3)ccc2N2CCOCC2)cc1	6	1	53*	2	-17	6
COc1ccc(-c2nn(-c3ccccc3)cc2C(=O)N2CCN(S(=O)(=O)c3ccccc3[N+](=O)[O-])CC2)cc1	-3	1	78*	-1	-11	26
O=C(Nc1cccc([N+](=O)[O-])c1)NC1CCCCCCC1	2	-10	53*	2	4	63*
SMILES	GC-A act	GC-B act	FAS-TE inh	ADAM17 inh	ADAM10 inh	FAS-TE inh conf
COc1ccc2nc(N3CCCCC3)c(/C=C3\SC(=S)NC3=O)cc2c1	5	-5	62*	-5	-6	24
O=C1C2C3C=CC(c4ccccc4)(C2C(=O)N1c1cccc(Cl)c1)C1C(=O)N(c2cccc(Cl)c2)C(=O)C31 (centres undefined)	2	-8	65*	1	1	39
COc1cc(/C=N/NC(=O)c2ccc3ccccc3c2)ccc1Oc1ccc([N+](=O)[O-])cn1	-1	-2	52*	2	9	12
C[C@H](O)[C@@H]1CN2CCc3c([nH]c4c(-c5ccc6c(c5)OCO6)cccc34)[C@@H]2C[C@@H]1N(C)C(=O)c1ccco1	-3	-6	·	-2	-1	·
O=C(CCC(=O)Nc1cccc(Cl)c1)N/N=C/c1cc([N+](=O)[O-])ccc1O	1	-4	65*	1	5	83*
CCCCCCCCN1C(=O)[C@@H](CC(=O)NCC2CCCCC2)C[C@@]2(C(=O)OC)C1=C[C@H](C(C)C)O[C@@H]2C1CC1	1	-1	·	-6	1	·
N#Cc1cc(-c2ccccc2)nc(NN)n1	-2	2	0	4	6	·
S=C(NCc1ccc(Cl)cc1)Nc1ccccc1	1	1	15	4	-1	·
C#CCNC(=O)C[C@@H]1C(=O)N(CCc2ccc(Cl)cc2)/C2=C/CCCCC[C@@]21C(=O)OCC	-5	3	·	1	6	·
CCOC1=C2[C@H](c3cccs3)N(S(=O)(=O)c3ccc(C)cc3)C[C@H]2n2c(=O)n(-c3ccccc3)c(=O)n2C1	-5	-7	73*	1	6	30
Cc1[nH]c2ccccc2c1CC(=O)Nc1ccc(N(C)c2cccnc2)c(-c2cccc(Cl)c2)c1	-2	-4	·	-3	-10	·
Cc1ccc(C2CC(c3cccs3)=NN2C(=O)CSc2nc(=O)n3cc(C)ccc3n2)cc1 (centres undefined)	2	20	51*	-1	-6	41

Source: PubChem (several laboratories)
